PubChem BioAssay (NCI)
Where “and” joins values, the source holds several entries; their conditions need not be identical. Identical values can stand only once. Compounds without any hit were thinned out: in the full panel of roughly 83,000, 20% have a hit.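 In brief: 96-well plates, 48 h treatment, single concentration, percent growth endpoint.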 Calls of active or inactive are those of the source. How the source made its calls: active means growth percent below 10; inactive means the rest.

Assays:
Experiment in all cases: NCI-60 one-dose screen, 48 h (100 = growth as untreated, 0 = no growth, -100 = all killed)
HCT-15 colon = conditions: 10 µM
HT29 colon = tested on: HT29 colon
SNB-19 CNS = tested on: SNB-19 CNS
U251 CNS = conditions: 10 µM unless noted
UACC-62 melanoma = tested on: UACC-62 melanoma
LOX IMVI melanoma = conditions: 10 µM unless noted
SK-MEL-28 melanoma = tested on: SK-MEL-28 melanoma
PC-3 prostate = conditions: 10 µM
SK-MEL-5 melanoma = conditions: 10 µM unless noted
SNB-75 CNS = conditions: 10 µM

SMILES	growth (HCT-15 colon)	growth (HT29 colon; 10 µM)	growth (SNB-19 CNS; 10 µM)	growth (U251 CNS)	growth (UACC-62 melanoma; 10 µM)	growth (LOX IMVI melanoma)	growth (SK-MEL-28 melanoma; 10 µM)	growth (PC-3 prostate)	growth (SK-MEL-5 melanoma)	growth (SNB-75 CNS)	growth (HT29 colon; 100 µM)	growth (SNB-19 CNS; 100 µM)	growth (UACC-62 melanoma; 100 µM)	growth (SK-MEL-28 melanoma; 100 µM)
NC(=O)SCC(=O)NNc1ccccc1	89.2% (inactive)	103% (inactive)	108% (inactive)	87.8% (inactive)	70.9% (inactive)	67.1% (inactive)	106% (inactive)							
O=C(Nc1ccc(C(=O)O)c(O)c1)c1ccccc1	104% (inactive) and 99% (inactive)	103% (inactive) and 105% (inactive)	107% (inactive) and 102% (inactive)	96.6% (inactive) and 104% (inactive)	96.7% (inactive) and 96.4% (inactive)	97.4% (inactive) and 97% (inactive)	110% (inactive) and 151% (inactive)	91% (inactive) and 97.5% (inactive)						
CCCC1CCC(=C2C(=O)CCC2=O)O1 (stereo unspecified)	105% (inactive) and 92% (inactive)	94.2% (inactive) and 97.4% (inactive)	99.7% (inactive) and 98.9% (inactive)	102% (inactive) and 98.5% (inactive)	86.8% (inactive) and 93.7% (inactive)	94.5% (inactive) and 97.6% (inactive)	103% (inactive)		88.6% (inactive) and 102% (inactive)					
CC(=O)OCC(OC(C)=O)C(OC(C)=O)C(OC(C)=O)C(OC(C)=O)C(/C=N/Nc1ccccc1)=N/Nc1ccccc1 (stereo unspecified)	59.5% (inactive)	56.1% (inactive)	88.9% (inactive)	72.5% (inactive)		36.8% (inactive)	101% (inactive)			87.4% (inactive)				
NNc1ccc2ccccc2c1		99.8% (inactive) and 104% (inactive)	99% (inactive) and 102% (inactive)	103% (inactive) and 101% (inactive)	78% (inactive) and 99.9% (inactive)	75.5% (inactive) and 91.7% (inactive)	111% (inactive) and 114% (inactive)	73% (inactive) and 82% (inactive)		79.1% (inactive) and 75.7% (inactive)				
O=C(O)COc1ccc(OCC(=O)O)cc1	71.7% (inactive)	5.13% (active)	8.27% (active)	-0.509% (active)	-3.08% (active)	-64.4% (active)	53.2% (inactive)			-11.9% (active)				
O=C(C(=Cc1ccccc1)C(=O)c1ccccc1)c1ccccc1		47.1% (inactive) and 91.2% (inactive)	46.9% (inactive) and 92.4% (inactive)	86.2% (inactive)	48.8% (inactive) and 66.7% (inactive)	-56.4% (active) and 77.5% (inactive)	60.4% (inactive) and 105% (inactive)		66.6% (inactive) and 94.4% (inactive)	69.7% (inactive) and 81.4% (inactive)				
O=c1ccn(C2CC(O)C(COC(c3ccccc3)(c3ccccc3)c3ccccc3)O2)c(=O)[nH]1 (stereo unspecified)		86% (inactive)	98.2% (inactive)	55.5% [100 µM] (inactive)	82.6% (inactive)	79.2% (inactive)	118% (inactive)				33.1% (inactive)	69.8% (inactive)	29.8% (inactive)	45.6% (inactive)
COc1ccc(CC(=O)c2ccc(O)cc2O)cc1	131% (inactive)	112% (inactive)	121% (inactive)	116% (inactive)	120% (inactive)	108% (inactive)	139% (inactive)							
CCC(C)(C)c1cc(O)c(C(C)(C)CC)cc1O	43.8% (inactive)	28.5% (inactive)	21.8% (inactive)	30.4% (inactive)	35.4% (inactive)	13% (inactive)	43.5% (inactive)	32.3% (inactive)		52.1% (inactive)				
C[n+]1c2cc(N)ccc2cc2ccc(N)cc21	19.6% (inactive) [middle of 4 runs]	4.57% (active) [middle of 4 runs]		1.21% (active) [middle of 4 runs]	-30.5% (active) and -37% (active) and -78.6% (active)	1.35% (active) [middle of 4 runs]								
Nc1c2ccccc2nc2ccccc12	5.79% (active) and 15.8% (inactive) and 26.5% (inactive)	-21.6% (active) and 20.8% (inactive) and 19.9% (inactive)	22.5% (inactive) and 39.8% (inactive)	6.74% (active) and 26.5% (inactive) and 34.7% (inactive)	13.9% (inactive) and 36.3% (inactive) and 27.3% (inactive)	-53.7% (active) and 14.9% (inactive) and 12.4% (inactive)	18% (inactive) and 28.2% (inactive) and 82.1% (inactive)							
CC(=O)Nc1cc(C)ccc1C		95.3% (inactive)	101% (inactive)	101% (inactive)	98.3% (inactive)	101% (inactive)	105% (inactive)	106% (inactive)	93.3% (inactive)	96.2% (inactive)				
